Screening data as filed in PubChem BioAssay.
Many of the other results were omitted from the sample, so hits are more common in it than they were.
Marburg entry inh – qHTS for inhibitors of binding or entry into cells for Marburg Virus | Potency, µM (series often up to 37.8 µM), without a hit: top-dose activity change, negative = inhibition, hits mostly inhibitors | 300,000 tested, 1.8% active | Marburg virus pseudotyped entry inhibition, cell reporter; calls by dose curve; tested in HEK293 cells; note: potency is the fitted concentration of half-maximal effect; % is set by controls: 0 for no effect and ±100 for the full control effect
Vaccinia mCherry – qHTS for Stage-Specific Inhibitors of Vaccinia Orthopoxvirus: mCherry Reporter Primary qHTS; Potency, µM (series often up to 36.5 µM), without a hit: top-dose activity change, negative = inhibition, actives largely listed as inhibitors; AID 720579, 2013; Vaccinia virus mCherry reporter infection, fluorescence; 310,000 tested, 0.63% active; calls by dose curve; tested in A549 cells; note: potency is the fitted concentration of half-maximal effect; % is set by controls: 0 for no effect and ±100 for the full control effect; nearly all actives have a fitted effect of over 35% in size
Lassa entry inh – qHTS for Inhibitors of binding or entry into cells for Lassa Virus | Lassa virus pseudotype entry inhibition, cell reporter | Potency, µM (series often up to 37.9 µM), inactives show top-dose activity change, negative = inhibition, usual class: inhibitors | 300,000 tested, 1.2% active | AID 540256, 2011; calls by dose curve; tested in HEK293 cells; note: potency is the fitted concentration of half-maximal effect; % is set by controls: 0 for no effect and ±100 for the full control effect; nearly all actives have a fitted effect of over 50% in size
Shiga inhibitor – A qHTS for Small Molecule Inhibitors of Shiga Toxin | 290,000 tested, 9.2% active | Vero cells, Shiga toxin protein synthesis inhibition reporter | inhibition, % at 38.7 µM; in the data active = inhibition mostly above about 28%, no sharp cut-off; inactive = mostly below about 43%; note: 0% is about no effect
CHX counter – Cycloheximide Counterscreen for Small Molecule Inhibitors of Shiga Toxin | max response, % | 300,000 tested, 12% active | cell reporter, cycloheximide protein synthesis inhibition counterscreen; in the data active = max response mostly above about 13%, no sharp cut-off; inactive = mostly below about 14%; note: read at 38.3 µM for the half of the compounds with a filed dose; 0% is about no effect
Vaccinia Venus – qHTS for Stage-Specific Inhibitors of Vaccinia Orthopoxvirus: Venus Reporter Primary qHTS; Potency, µM (highest dose often 36.5 µM), inactives show at the top dose activity change, negative = inhibition, usual class: inhibitors; 330,000 tested, 0.46% active; Vaccinia virus Venus reporter expression, fluorescence; AID 720580, 2013; calls by dose curve; tested in A549 cells; note: potency is the fitted concentration of half-maximal effect; % is set by controls: 0 for no effect and ±100 for the full control effect; nearly all actives have a fitted effect of over 30% in size
* marks the source's active call; other numbers are inactive results; i = inactive; u = inconclusive; x = no result shown; [ ] = another dose, or the depositor's remark.

SMILES	Marburg entry inh	Vaccinia mCherry	Lassa entry inh	Shiga inhibitor	CHX counter	Vaccinia Venus
COCc1cc(=O)[nH]c(Nc2nc3ccc(C)cc3o2)n1	u	x	u	82*	43*	u
COc1cccc(C=Nc2cccc3c(=O)[nH][nH]c(=O)c23)c1O	x	u	x	60*	24*	-13%
CN(C)c1ccc(CNn2cnnc2SCC(=O)NC(C)(C)C)cc1	-5%[46.1 µM]	-5%	u	2	-1	2%
COCCn1c(-c2ccc(OC(F)(F)C(F)C(F)(F)F)cc2)nc2c1c(=O)[nH]c(=O)n2CC(C)C (stereo not drawn)	-5%	x	2.8µM*	-10	2	-28%
c1ccc(CSc2ccc(-c3ccccn3)nn2)nc1	u	u	u	98*	48*	u
CC(C)CC(=O)N(c1nnc(-c2cccnc2)s1)C1CCCC1	-8%[46.1 µM]	-12%	-28%[46.1 µM]	15	11*	-9%
CC(C)c1ccc(O)c(NC(=O)c2cncc(Br)c2)c1	9%	x	-2%	36*	19*	x
O=C(Nc1ccc2c(c1)OCO2)c1noc2c1CCCCC2	u	x	u	101*	38*	x
COc1cc2oc(=O)cc(-c3ccc(-c4ccc(OC(F)(F)F)cc4)cc3)c2c(OC)c1OC	x	17%	x	70*	24	-4%
CC(C)(c1ccccc1)c1ccc(OCc2ccc(C(=O)O)o2)cc1	u	-4%	u	x	x	-13%
COc1ccc(NC(=O)c2cc3ccc(O)cc3o/c2=N\O)cc1	u	u	u	24	15*	-29%
COc1cccc(NC(=O)c2c(C)nn(-c3ccccc3)c2Cl)c1	x	x	x	31	19*	x
CCOC(=O)c1ccc(NC2c3ccccc3C(=O)N2c2ccccn2)cc1 (stereo not drawn)	x	-17%	x	-4	2	-15%
CCc1ccc(N(C(=O)CNC(=O)c2ccco2)C(C(=O)NC2CCCC2)c2cccnc2)cc1 (stereo not drawn)	-2%[46.1 µM]	-17%	u	7	-3	-13%
Cc1ccc(NC(=O)c2ccccn2)c(Br)c1	u	x	-22%	89*	52*	x
Cc1n[nH]c(=S)n1/N=C/c1ccc(OCc2ccc(Cl)cc2Cl)cc1	u	-15%	u	79*	39*	-9%
Cc1nc(N)sc1-c1csc(Nc2cccc(O)c2)n1	15%	u	1%	30	14*	-20%
CCOC(=O)c1c(NC(=O)c2nn(C)cc2[N+](=O)[O-])sc(C)c1C	6%[46.1 µM]	-20%	11%	-7	-3	0%
O=C(Nc1ccc(Cl)cc1)Nc1nccs1	-17%	u	-14%	47*	30*	u
CCCC1=C(C(=O)OCC)C(/C=C/c2ccccc2)n2ncnc2N1 (stereo not drawn)	9.2µM*	x	-19%	-19	-2	x
COc1ccc(-n2c(=O)c3c(c4cc(OC)ccc4n3C)n(CCC(C)C)c2=O)cc1	x	-15%	29%[46.1 µM]	x	x	-9%
Cc1ccc(NC(=O)COC(=O)CN2C(=O)COc3ccccc32)cc1	3%	-20%	16%	-9	6	-12%
COC(=O)/C=c1\s/c(=C(/C#N)C(=O)NCc2ccco2)n(-c2ccccc2)c1=O	-4%	x	x	x	x	x
CCOc1ccc(C(=O)Nc2ccc(NC(=S)NC(=O)CC)cc2)cc1Cl	14%	-12%	2%	-9	-5	-13%
COc1ccc2c(Sc3ccccc3)c(C(=O)NCc3ccc(OC(C)C)cc3)[nH]c2c1	u	i	0%[46.1 µM]	x	x	-10%
SMILES	Marburg entry inh	Vaccinia mCherry	Lassa entry inh	Shiga inhibitor	CHX counter	Vaccinia Venus
CCOc1ccccc1-c1noc(CCCC(=O)NC2CCCCC2)n1	22%[46.1 µM]	-15%	-8%	-7	0	-5%
CC(C)CN1C(=O)C(=O)N(CC(=O)N(C)CC(=O)Nc2ccc(F)cc2)C1=O	4%	-14%	-5%	x	x	-6%
COc1ccc(-c2cc(C(=O)Nc3c(C)nn(Cc4ccc(F)cc4)c3C)no2)cc1OC	-1%[46.1 µM]	u	-11%[46.1 µM]	x	x	-24%
CCC(=O)N1CCc2cc(Br)cc(S(=O)(=O)CCC(=O)NCc3ccco3)c21	-7%	i	-4%	-8	-2	-18%
Cc1ccc([N+](=O)[O-])cc1N/C=C1\CCc2ccccc2C1=O	9%	x	26%	52*	13*	x
CC1CCCCN1C(=O)CN1C(=O)CSc2ccc(S(=O)(=O)N3CCOCC3)cc21 (stereo not drawn)	x	x	x	-8	1	x
O=C(Nc1nccs1)c1ccc(-c2ccc(Cl)cc2Cl)o1	7%	-20%	-1%	50*	26*	-13%
Cc1ccc(-n2nc3ccc(NC(=O)/C=C/c4ccco4)cc3n2)cc1	-16%	u	-6%	74*	22*	u
O=C(CCCc1ccccc1)Nc1ccccn1	9%[46.1 µM]	-15%	20%[46.1 µM]	74*	19*	-8%
COc1cc(C(=O)O/N=C(\N)c2ccncc2)cc(OC)c1OC	-2%	i	-24%	16	-3	-11%
c1ccc2[nH]c(-c3cscn3)nc2c1	22%	-4%	27%	102*	53*	-20%
O=C(Nc1cccnc1)c1ccco1	-4%	-10%	2%	40	1	-7%
CN(C)c1ccc(/C=N/NC(=O)CCCO)cc1	u	-14%	-2%	63*	41*	1%
CC(C)c1ccc(Nc2nnc(SCC(=O)NCC3CCCO3)s2)cc1 (stereo not drawn)	-33%	-12%	u	x	x	-17%
CC(C)=C1SC(N2CCN(Cc3ccccc3)CC2)=NC1=O	u	x	u	73	23*	x
O=C(/C=C/c1ccc(OCCCF)cc1)N1CCOCC1	x	x	x	66*	30*	x
Nc1nnc(-c2cccc([N+](=O)[O-])c2)o1	18%[46.1 µM]	0%	16%[46.1 µM]	23	2	-7%
Cc1ccc(NC(=O)CCN2C(=O)C3C4CCC(C4)C3C2=O)cc1[N+](=O)[O-] (stereo not drawn)	11%	i	6%	17	15	-12%
O=C(NC1CCCCCCC1)c1ccc(Br)cc1	u	6%[7.34 µM]	u	x	x	-11%[7.34 µM]
Cc1ccc(S(=O)(=O)N2CCN(c3nc(-c4ccc(CN5CCNCC5)s4)nc4ccccc34)CC2)cc1	x	-6%	x	x	x	-18%
COc1cccc(C(=O)/C=C/Nc2cc(C)ccc2O)c1	u	x	-14%	88*	51*	x
CC(=O)c1cccc(NC(=O)c2nc3ccccc3n(C)c2=O)c1	u	14%	2%[46.1 µM]	x	x	19%
O=C(NC(c1ccccc1)c1ccc2ccccc2n1)C1CCN(CCOc2ccc(Cl)cc2)CC1 (stereo not drawn)	x	u	x	x	x	10µM*
CCN(c1ccccc1)S(=O)(=O)c1nnc(NC(=O)C(C)Oc2ccccc2)s1 (stereo not drawn)	x	-4%	u	x	x	-5%
Cc1ccc(-c2cccc(C3CC=CC4C3C(=O)N(Cc3ccccc3)C4c3ccc(C(F)(F)F)cc3)c2)cc1 (stereo not drawn)	x	u	x	9	0	-22%
COc1ccccc1N(C(=O)CCl)c1cn(C(C)=O)c2ccccc12	x	x	x	17	11	x
